Compound activity: PubChem, several laboratories
Shown are actives, neighbours in structure and some others; about 27% of the full set was active somewhere.
CYP2C9 inhib: inhibitors of human CYP2C9; P11712; CYP2C9 Supersomes, luciferin-H conversion, luminescence; inhibition, % at 5 µM; 20% of 96,000 active;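 active = blocking of liver enzyme CYP2C9 beyond about 50% at 5 µM, limit read from the data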
Target sequence (P11712 whole entry, looked up): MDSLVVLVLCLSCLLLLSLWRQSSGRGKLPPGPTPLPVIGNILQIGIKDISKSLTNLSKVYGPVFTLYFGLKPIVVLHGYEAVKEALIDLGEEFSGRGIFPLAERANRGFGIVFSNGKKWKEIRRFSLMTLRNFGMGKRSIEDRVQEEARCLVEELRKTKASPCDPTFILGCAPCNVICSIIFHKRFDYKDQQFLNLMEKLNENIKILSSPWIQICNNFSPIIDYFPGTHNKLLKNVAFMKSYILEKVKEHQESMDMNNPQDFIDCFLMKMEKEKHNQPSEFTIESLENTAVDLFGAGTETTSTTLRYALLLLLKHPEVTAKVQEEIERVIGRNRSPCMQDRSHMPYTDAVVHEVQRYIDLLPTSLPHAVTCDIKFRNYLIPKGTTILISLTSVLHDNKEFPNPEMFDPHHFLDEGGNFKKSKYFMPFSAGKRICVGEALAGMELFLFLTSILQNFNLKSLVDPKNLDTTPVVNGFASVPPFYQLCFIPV
CYP2C19 activ: increases human CYP2C19 enzyme activity; AID 1025; P33261; 96,000 tested, under 10 active; activation factor at 5 µM; recombinant CYP2C19, luciferin-H EGE luminescence; active compounds read high; 0 = fully inhibited enzyme, 1 = untreated enzyme;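 active = activation factor of at least 2 at 5 µM in the primary screen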;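 also: 0 = wells with 2.5 mM tranylcypromine and 1 = vehicle-only wells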
sEH inhibitor: inhibitors of human soluble epoxide hydrolase; 0.34% of 91,000 active; AID 707; inhibition, % at 2 µM; recombinant human sEH enzymatic activity assay; P34913; in the data active = inhibition above about 80%
CYP2C19 inh: human CYP2C19 inhibition | inhibition, % at 5 µM | AID 778 | P33261 | CYP2C19 Supersomes, luciferin-H EGE luminescence, 30 min | 21% of 96,000 active;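 active = CYP2C19 inhibition above a set limit at 5 µM in the primary screen, cut at about 50% in these data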;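 also: plate controls were negative control wells for no effect and 2.5 mM tranylcypromine positive control for full effect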
CYP2C9 activ: CYP2C9 (human) activation; P11712; recombinant CYP2C9, luciferin-H conversion, luminescence; active compounds read high; factor 1 = untreated enzyme, 0 = blocked; activation factor at 5 µM; 1.4% of 96,000 active;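 active = activation factor of 2 or more for CYP2C9 at a 5 µM dose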;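 also: 0 = sulfaphenazole-blocked wells and 1 = vehicle-only wells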
sEH activator: soluble epoxide hydrolase (human) activation; purified human sEH enzymatic activity, activator screen; activation, % at 2 µM; 0.04% of 91,000 active; AID 717; in the data active = activation above about 37%
Active calls of the source: *; · = not tested or not shown.

SMILES	CYP2C9 inhib	CYP2C19 activ	sEH inhibitor	CYP2C19 inh	CYP2C9 activ	sEH activator
CCCOC(=O)c1ccc(OC(=O)c2ccco2)cc1	-97	0.9	7	12	2*	-7
COc1ccccc1-c1nnc2sc(C3CCCCC3)nn12	29	0.6	·	39	0.7	·
O=C1CN(C(=O)COC(=O)C2=COCCO2)c2ccccc2N1	-31	1.2	-12	-18	1.3	15
COCCCn1c(SCC(=O)Nc2ccc(C(=O)OC)cc2)nc2ccccc2c1=O	88*	0.2	16	78*	0.1	-17
Cc1ccc(CSCCNC(=O)c2ccc(N(C)S(=O)(=O)c3ccccc3)cc2)cc1	86*	0.9	38	8	0.1	-38
Cc1ccc(C(=O)Nc2onc(C)c2C#N)cc1	58*	0.6	0	37	0.4	2
CCN(CC)S(=O)(=O)c1ccc2oc(C(=O)NCC3COc4ccccc4O3)c(C)c2c1 (stereo not given)	76*	0.7	·	34	0.2	·
COc1ccccc1NC(=O)c1cc(Sc2nncn2C)nc2ccccc12	80*	0.6	-4	38	0.2	5
CC(=O)Nc1cc(OC(=O)c2ccco2)cc(OC(=O)c2ccco2)c1	66*	0.7	-5	26	0.3	7
O=C(CC(c1ccccc1)c1ccccc1)NCCO	17	0.8	-20	19	0.8	21
CCC(C)(C)NC(=O)C(c1ccc(F)cc1)N(Cc1ccco1)C(=O)CCC(=O)Nc1ccccn1 (stereo not given)	7	0.9	·	8	0.9	·
Nc1nc(SCC(=O)NCCCN2CCOCC2)nc2sc3c(c12)CCC3	-7	1	11	5	1.1	-11
CC1CCN(C(=S)c2ccc(O)cc2)CC1	-9	0.5	6	45	1.1	-4
O=S1(=O)CCN2C(=N1)Sc1c2ccc2c1CCCC2	-20	0.3	·	70*	1.2	·
FC(F)(F)c1cccnc1N1CCN(c2ncnc3nc[nH]c23)CC1	38	0.2	·	83*	0.6	·
O=C(CSc1nc2ccccc2[nH]1)Nc1ccc2c(c1)OCCO2	72*	0.6	-9	38	0.3	6
O=c1c2ccccc2nc(SCc2cc(F)ccc2F)n1C1CCCC1	11	1.1	10	-12	0.9	-9
COc1ccc(CNC(=O)CN2C(=O)C3CCCN3c3ncc(Cl)cc32)cc1 (stereo not given)	52*	0.2	8	82*	0.5	-5
Cc1cccc(OCC(=O)NC(=S)Nc2ccc(S(=O)(=O)NC3CCCCC3)cc2)c1	93*	0.7	37	29	0.1	-37
O=C(N/N=C/c1ccc(OCCCF)cc1)c1cc(OCC(F)(F)F)ccc1OCC(F)(F)F	31	0.6	-6	37	0.7	4
CCSc1nnc(NC(=O)COc2ccccc2)s1	76*	0.5	12	53*	0.2	-9
COc1ccc(CCN2C(=O)C(Oc3ccccc3C)C2c2ccc3c(c2)OCO3)cc1OC (stereo not given)	60*	0.3	-5	66*	0.4	6
COC(=O)/C=C/CSC1=N/C(=C/c2ccc(-n3cncn3)cc2)C(=O)N1	25	1	-4	2	0.7	7
CC(=O)Nc1cccc(NC(=O)CSc2nnc(Cc3cccn3C)n2-c2ccc(C)cc2)c1	38	1	·	3	0.6	·
CC(NC(=O)c1ccccc1)c1nc2ccccc2n1Cc1ccccc1F (stereo not given)	60*	0.5	8	48	0.4	-6
SMILES	CYP2C9 inhib	CYP2C19 activ	sEH inhibitor	CYP2C19 inh	CYP2C9 activ	sEH activator
COC(=O)c1ccc(Cn2nc(C)cc2C)cc1	-4	0.1	-2	93*	1	1
O=C(CSc1nc2c(c(=O)n1-c1ccccc1)SCC2)N1CCN(c2ccccc2)CC1	63*	0.2	·	82*	0.4	·
CC1CCc2cc(F)ccc2N1C(=O)c1cnc2sccn2c1=O (stereo not given)	-3	1	3	-2	1	0
Cc1cc(C)n(-c2nc(-n3nc(C)cc3C)c3c4c(sc3n2)COC(C)(C)C4)n1	38	0.3	8	72*	0.6	-8
CC(NC(=O)C(=O)NN=C1CCCCCCC1)c1ccccc1 (stereo not given)	-7	1.1	6	-7	1.1	-4
Nc1nc(OCC(F)(F)F)cc(Oc2ccccc2F)n1	14	0.4	·	59*	0.9	·
CC(=O)NCCn1c(SCC(=O)NCCC(C)C)nc2ccccc2c1=O	11	0.3	-5	69*	0.9	4
CSc1nc(N)nc(SC2C=CCCC2)c1C#N (stereo not given)	21	0.9	12	14	0.8	-9
CCCCc1nnc(SCCSc2nnc(CCCC)n2N)n1N	12	1	7	-4	0.9	-4
Nc1nnc(SCC(=O)NC23CC4CC(CC(C4)C2)C3)s1	9	0.8	8	16	0.9	-10
CCCn1c(SCC(=O)NC2CCCCC2)nnc1-c1ccncc1	10	0.4	9	65*	0.9	-10
Cc1nc(NC2=NCN(Cc3cccnc3)CN2)nc2c(C)cccc12	-15	1.1	·	-11	1.2	·
CC1CN(CCCOc2ccccc2[N+](=O)[O-])CC(C)O1 (stereo not given)	32	0.6	-5	42	0.7	4
O=C(COc1ccccc1)NCC(c1cccs1)N1CCOCC1 (stereo not given)	·	·	0	·	·	-2
CCOc1ccccc1C(=O)NCC(=O)OCC(=O)N1C(C)CCCC1C (stereo not given)	·	·	1	·	·	-2
COC(=O)Cn1c(CCS(=O)(=O)c2ccc(C)c(C)c2)nc2ccccc21	-16	0.4	·	61*	1.2	·
CC1=CC(=O)OC1Cc1ccncc1 (stereo not given)	42	0.8	8	24	0.6	-8
COc1ccc(-n2c(SCC(=O)N3CCCCC3C)nnc2-c2cccnc2)cc1 (stereo not given)	43	0.6	1	42	0.6	-3
Cc1csc2c(C#N)c(=O)c3c(n12)CCC3	10	0.8	-3	16	0.9	3
COc1ccc(NC(=O)Cn2nnc(-c3ccccc3N)n2)cc1OC	3	1.1	5	-14	1	-6
CCOC(=O)c1ccc(NC(=O)CSCc2ccco2)cc1	48	0.7	-17	25	0.5	20
COc1ccccc1NC(=O)Nn1cnnc1	-12	1.2	·	-20	1.1	·
CC1CCCCC1NC(=O)CN1C(=O)NC(Cc2ccccc2)(Cc2ccccc2)C1=O (stereo not given)	20	0.4	6	60*	0.8	-5
O=C(CCCSc1nc2ccccc2[nH]1)NCc1ccco1	-102	0.8	7	17	2*	-7
COc1ccc(CNc2nc(NCc3ccc(OC)cc3)n(C(C)=O)n2)cc1	15	1.1	-6	-6	0.8	6
